Assay results taken from PubChem BioAssay (Tox21).
Results filed as inconclusive are left out. Calls of active or inactive are those of the source. Unless noted, calls come from the whole dose curve.

How the values were obtained:
[1] = qHTS assay to identify small molecule antagonists of the vitamin D receptor (VDR) signaling pathway - cell viability counter screen (AID 743225; active = well fitted cell-killing curve with a large enough effect in the repeat runs; note: % is set by controls: 0 for no effect and ±100 for the full control effect; nearly all actives have a fitted effect of over 50% in size)
Outline: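 Same-well multiplex: following 16 h treatment of HEK 293T cells carrying a UAS-driven beta-lactamase reporter with compound and agonist (3 nM final), and a 2 h FRET substrate step, CellTiter-Glo was added and luminescence read after 30 min.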

[2] = qHTS assay to identify small molecule agonists of the NFkB signaling pathway (AID 1159509; active = well fitted curve in the direction sought with a large enough effect in the signal ratio in the repeat runs, not every such curve was filed as active; the % refers to the signal ratio; note: series mostly up to about 61 µM; % is set by controls: 0 for no effect and ±100 for the full control effect)
Outline: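 NFkB-bla ME-180 cells carry a beta-lactamase reporter under an NF-kB response element. They were plated overnight, then exposed to compounds for 5 h at 37 C. Read-out is LiveBLAzer FRET after 1.5 hr at room temperature (405 nm excitation; 460/530 nm emission).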

[3] = qHTS assay to identify small molecule agonists of the NFkB signaling pathway - cell viability counter screen (AID 1159515); note: series mostly up to about 61 µM; % is set by controls: 0 for no effect and ±100 for the full control effect; nearly all actives have a fitted effect of over 55% in size
Outline: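 NFkB-bla ME-180 cells, 2,000/well, were plated overnight at 37 C, 5% CO2, then exposed to compounds in DMSO for 5 hr. After the bla FRET read, CellTiter-Glo was added to the same wells; luminescence was read after 30 min at room temperature.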

[4] = qHTS assay to identify small molecule agonists of the endoplasmic reticulum stress response signaling pathway (AID 1159516; active = well fitted activation curve with a large enough effect in the signal ratio in the repeat runs, not every such curve was filed as active; the % refers to the signal ratio; note: % is set by controls: 0 for no effect and ±100 for the full control effect)
Outline: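 CellSensor ESRE-bla HeLa cells, carrying a beta-lactamase reporter driven by the ER stress response element, were plated overnight and exposed to compounds for 5 hr at 37 C. Reporter activity was read as FRET substrate fluorescence after 2 hr at room temperature.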

[5] = qHTS assay to identify small molecule agonists of the endoplasmic reticulum stress response signaling pathway - cell viability counter screen (AID 1159517); note: series mostly up to about 61 µM; % is set by controls: 0 for no effect and ±100 for the full control effect; nearly all actives have a fitted effect of over 50% in size
Outline: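 CellTiter-Glo was added to wells already read for beta-lactamase FRET, and luminescence was recorded 30 min later. Cells: ESRE-bla HeLa, 1,500 per well, compound exposure 5 hr at 37 C.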

[6] = qHTS assay to identify small molecule antagonists of the retinoid-related orphan receptor gamma (ROR-gamma) signaling pathway - cell viability counter screen (AID 1159520; active = well fitted cell-killing curve with a large enough effect in the repeat runs; note: % is set by controls: 0 for no effect and ±100 for the full control effect; nearly all actives have a fitted effect of over 50% in size)
Outline: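 Tet-on ROR gamma CHO cells (1,000/well) were plated 4 hr, given compounds in DMSO for 2 hr at 37 C, then induced with 1 uM final doxycycline for 16 hr. Viability was read as ATP by CellTiter-Glo luminescence after 30 min.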

[7] = qHTS assay to identify small molecule agonists of the AP-1 signaling pathway - cell viability counter screen (AID 1159525); note: nearly all actives have a fitted effect of over 55% in size
Outline: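 ME-180 AP-1-bla, 2500 cells/well, Opti-MEM + 0.5% dialyzed FBS; overnight 37 °C; cpd 15-pt titration, 5 h 37 °C; CellTiter-Glo 30 min RT; luminescence read; normalised to TOAB and DMSO controls.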

[8] = qHTS assay to identify small molecule agonists of the AP-1 signaling pathway (AID 1159526); note: % is set by controls: 0 for no effect and ±100 for the full control effect
[9] = qHTS assay to identify small molecule agonists of the vitamin D receptor (VDR) signaling pathway - cell viability counter screen (AID 743224; active = well fitted cell-killing curve with a large enough effect in the repeat runs; note: series mostly up to about 63 µM; % is set by controls: 0 for no effect and ±100 for the full control effect; nearly all actives have a fitted effect of over 50% in size)
Outline: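 VDR-bla cells were preincubated 4 h at 37C/5% CO2, then exposed to compounds for 16 h. After the 2 h room-temperature bla FRET read, CellTiter-Glo was added to the same wells and luminescence read after 30 min.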

O=C(CCCl)NCc1ccccc1
inactive: Potency [1] | outcome [2] | outcome [3] | outcome [4] | outcome [5] | Potency [6] | outcome [7] | Potency [8]

O=C1CCCCCCCCCCC(=O)OCCO1
inactive: Potency [9] | Potency [1] | outcome [2] | outcome [3] | outcome [4] | outcome [5] | Potency [6] | outcome [7]

C/C(=N\O)[C@@H](C)NCC(C)(C)CN[C@H](C)/C(C)=N/O
inactive: Potency [9] | outcome [2] | outcome [3] | outcome [4] | outcome [5] | Potency [6] | Potency [8]

CN1CCN(C2=Nc3cc(F)ccc3Cc3ccccc32)CC1
inactive: Potency [9] | outcome [2] | outcome [3] | outcome [4] | outcome [5] | Potency [6] | outcome [7]

CCCC1CCC(=O)O1 (stereo not drawn)
inactive: Potency [9] | Potency [1] | outcome [2] | outcome [3] | outcome [4] | outcome [5] | Potency [6] | Potency [8]

CCOc1ccccc1N
inactive: Potency [9] | Potency [1] | outcome [2] | outcome [3] | outcome [4] | outcome [5] | Potency [6] | outcome [7]

O=C1N(c2ccccc2)c2ccccc2C1(Cc1ccncc1)Cc1ccncc1
inactive: Potency [9] | Potency [1] | outcome [2] | outcome [3] | outcome [4] | outcome [5] | Potency [6] | Potency [8]

CCCCC(CC)COC(=O)COc1cc(Cl)c(Cl)cc1Cl (stereo not drawn)
inactive: Potency [9] | Potency [1] | outcome [2] | outcome [3] | outcome [4] | outcome [5] | Potency [6] | outcome [7] | Potency [8]

CCOC(=O)[C@H](CCc1ccccc1)N[C@@H](C)C(=O)N1Cc2cc(OC)c(OC)cc2C[C@H]1C(=O)O
inactive: Potency [9] | Potency [1] | outcome [2] | outcome [3] | outcome [4] | outcome [5] | Potency [6] | outcome [7] | Potency [8]

OCc1c2ccccc2cc2ccccc12
inactive: Potency [1] | outcome [2] | outcome [3] | outcome [4] | outcome [5] | Potency [6] | outcome [7]

CCCCCCCCOC(=O)CCCCCCCCC(=O)OCCCCCCCC
inactive: Potency [9] | outcome [2] | outcome [3] | outcome [4] | outcome [5] | Potency [6] | Potency [8]

CN(CC1(C)CCCO1)S(=O)(=O)c1ccc(Cl)c(S(N)(=O)=O)c1 (stereo not drawn)
inactive: Potency [9] | Potency [1] | outcome [2] | outcome [3] | outcome [4] | outcome [5] | Potency [6] | outcome [7] | Potency [8]

CCOc1ccc(NS(=O)(=O)c2ccc(N)cc2)nn1
inactive: Potency [9] | Potency [1] | outcome [2] | outcome [3] | outcome [4] | outcome [5] | Potency [6] | outcome [7] | Potency [8]

Cc1cn([C@@H]2O[C@H](CO)[C@@H](O)[C@@H]2F)c(=O)[nH]c1=O
inactive: Potency [9] | Potency [1] | outcome [2] | outcome [3] | outcome [4] | outcome [5] | Potency [6] | outcome [7] | Potency [8]

C[C@@H]1CN(c2c(F)c(N)c3c(=O)c(C(=O)O)cn(C4CC4)c3c2F)C[C@H](C)N1
inactive: Potency [9] | Potency [1] | outcome [2] | outcome [3] | outcome [4] | outcome [5] | activity, negative = cytotoxicity [6] 2.26% [at 19 µM] | viability change, negative = cytotoxic [7] 1.46% [at 15.8 µM] | activation [8] -6.27% [at 15.8 µM]

C[C@]12C(=O)OC(=O)[C@H]1[C@H]1C=C[C@@H]2C1
inactive: Potency [9] | Potency [1] | outcome [2] | outcome [3] | outcome [4] | outcome [5] | Potency [6] | outcome [7]

Cc1ccc([N+](=O)[O-])cc1Cl
inactive: Potency [1] | outcome [2] | outcome [3] | outcome [4] | outcome [5] | Potency [6] | outcome [7] | Potency [8]

O=c1[nH]cnc2c1ncn2[C@@H]1O[C@H](CO)[C@@H](O)[C@H]1O
inactive: Potency [9] | Potency [1] | outcome [2] | outcome [3] | outcome [4] | outcome [5] | Potency [6] | outcome [7]

CC(C)CCCCCCc1ccc(OCCOCCO)cc1
inactive: Potency [9] | Potency [1] | outcome [2] | outcome [3] | outcome [4] | outcome [5] | Potency [6] | outcome [7] | Potency [8]

CCOC(=O)c1ccccc1O
inactive: Potency [9] | Potency [1] | outcome [2] | outcome [3] | outcome [4] | outcome [5] | Potency [6] | outcome [7] | Potency [8]

Cc1ccc(C)c(N)c1
inactive: Potency [9] | Potency [1] | outcome [2] | outcome [3] | outcome [4] | outcome [5] | Potency [6] | outcome [7] | Potency [8]

CC(Oc1c(Cl)cccc1Cl)C1=NCCN1 (stereo not drawn)
inactive: Potency [9] | Potency [1] | outcome [2] | outcome [3] | outcome [4] | outcome [5] | Potency [6] | outcome [7]

CC/C=C\CCOC(=O)C(C)C
inactive: Potency [1] | outcome [2] | outcome [3] | outcome [4] | outcome [5] | Potency [6] | outcome [7] | Potency [8]

COC(=O)c1ccc(OC)cc1
inactive: Potency [9] | Potency [1] | outcome [2] | outcome [3] | outcome [4] | outcome [5] | Potency [6] | outcome [7] | Potency [8]
